G9a inh: blocks human histone lysine methyltransferase G9a. Q96KQ7. G9a H3K9 monomethylation, AlphaScreen, 2 h. Potency, µM (doses to about 102 µM), for inactives: top-dose activity, negative = inhibition, usual class: inhibitors. 350,000 tested, 8.8% active. AID 504332; note: potency is the fitted concentration of half-maximal effect; % is set by controls: 0 for no effect and ±100 for the full control effect; nearly all actives have a fitted effect of over 75% in size
Target sequence (Q96KQ7 913-1193 limits assumed): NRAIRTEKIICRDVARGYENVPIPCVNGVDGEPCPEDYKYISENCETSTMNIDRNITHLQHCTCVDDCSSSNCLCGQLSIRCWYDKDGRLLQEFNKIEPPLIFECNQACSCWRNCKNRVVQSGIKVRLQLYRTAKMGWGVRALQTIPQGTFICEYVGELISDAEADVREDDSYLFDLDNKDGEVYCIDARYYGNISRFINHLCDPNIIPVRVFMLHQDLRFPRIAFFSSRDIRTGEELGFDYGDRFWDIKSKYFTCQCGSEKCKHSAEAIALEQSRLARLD
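Enzyme 20 nM + cpd, 15 min RT; add b-H3K9 pep 500 nM / SAM 20 uM; 2 h RT; anti-H3K9me1 Ab 0.5 ug/mL + SA donor / anti-rabbit acceptor beads 20 ug/mL each, 10 min; AlphaScreen read.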
Six1-Eya2 blk: Six1/Eya2 interaction inhibition. Q15475+O00167. AlphaScreen GST-Six1/His-Eya2 binding, biochemical; active compounds read low. activity change, % (test concentration not listed). 360,000 tested, 0.56% active; in the data active = activity change below about -65%; inconclusive = mostly about -30% to -63%; note: % is set by controls: 0 for no effect and ±100 for the full control effect
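AlphaScreen luminescence read after one hour at 37 °C in darkness. Pin-transferred compounds met GST-Six1 and His-Eya2 protein (5X stock 250 nM/500 nM) plus glutathione donor and Ni-chelate acceptor beads (5X, 50 ug/mL).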
HP1b binding inh: inhibitors of HP1-beta chromodomain binding to methylated histone tails; Potency, µM (top dose mostly 114 µM), without a hit: at the top dose activity change, negative = inhibition, usual class: inhibitors; AID 540317; AlphaScreen HP1-beta / biotin-H3K9me3 peptide binding; P83916; 390,000 tested, 0.56% active; note: potency is the fitted concentration of half-maximal effect; nearly all actives have a fitted effect of over 70% in size
Target sequence (P83916 whole entry, looked up): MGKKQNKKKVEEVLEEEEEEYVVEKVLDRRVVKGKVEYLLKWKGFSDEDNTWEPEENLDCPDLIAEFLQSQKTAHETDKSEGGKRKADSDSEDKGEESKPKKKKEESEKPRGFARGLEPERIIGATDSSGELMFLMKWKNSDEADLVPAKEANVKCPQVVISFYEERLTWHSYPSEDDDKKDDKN
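HP1-beta protein (50 nM final) preincubated 30 min at room temperature with biotinylated H3(1-18)K9me3 peptide (50 nM) in PBS pH 7.4, 0.01% Tween-20, then compound added for 30 min. AlphaScreen streptavidin donor/nickel chelate acceptor beads (10 ug/mL final), 30 min dark, luminescence read.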
BAZ2B inh: BAZ2B (human) inhibition. Q9UIF8. AlphaScreen BAZ2B-H3K14Ac peptide displacement. Potency, µM (highest dose often 114 µM), inactives show at the top dose activity change, negative = inhibition, usual class: inhibitors. 360,000 tested, 4.4% active. AID 504333; note: potency is the fitted concentration of half-maximal effect; % is set by controls: 0 for no effect and ±100 for the full control effect; nearly all actives have a fitted effect of over 60% in size
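Multi-concentration screen (max 110 uM) measuring displacement of acetylated histone H3 peptide from BAZ2B by AlphaScreen, using 50 nM protein, 50 nM peptide and 10 ug/mL streptavidin donor plus Ni-chelate acceptor beads.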
CtBP-E1A blk: inhibitors of CtBP/E1A interaction; AlphaScreen GST-E1A/His-CtBP binding, 1536-well; active compounds read low; activity change, % (concentration not given with the values); 340,000 tested, 0.49% active; AID 651724; in the data active = activity change below about -65%; inconclusive = mostly about -30% to -63%; note: % is set by controls: 0 for no effect and ±100 for the full control effect
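In 5 uL wells, 23 nL compound meets equimolar GST-E1A and His-CtBP (5X stock 125 nM each) for 2 h, 37 °C. Beads (5X, 50 ug/mL) then 1 h, 37 °C, dark.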
JMJD2A Tudor inh: JMJD2A Tudor domain (human) inhibition; O75164; AlphaScreen JMJD2A-Tudor / H3K4me3 peptide binding; Potency, µM (titrated, usually from 114 µM), inactives show at the top dose activity change, negative = inhibition, hits mostly inhibitors; 390,000 tested, 4.4% active; AID 504339; note: potency is the fitted concentration of half-maximal effect; % is set by controls: 0 for no effect and ±100 for the full control effect; nearly all actives have a fitted effect of over 50% in size
The depositor's hits bear a star; ? = inconclusive; / = no result given; [ ] = dose if it differs, or a comment. This is a sample that favours compounds with a hit; in the whole collection about 10% have one here. Unless noted, calls come from the whole dose curve; as a rule, active = well fitted inhibition curve with a large enough effect; inconclusive = small, poorly fitted or top-dose-only effect; inactive = no such curve, though single readings can be large or run the other way.

SMILES	G9a inh	Six1-Eya2 blk	HP1b binding inh	BAZ2B inh	CtBP-E1A blk	JMJD2A Tudor inh
N/C(COc1ccc(C(=O)O)cc1)=N\O	50.1µM*	2.2	45.7%	?	1.5	21.0%
CCc1ccc(C2C(C(=O)Nc3ccccc3OC)=C(C)Nc3nc(SCc4ccccc4)nn32)cc1 (stereo not drawn)	4.1%[59 µM]	/	25.7%	4.1%	/	-4.8%
Cn1cc(C(=O)NCCc2ccccc2)c(=O)c2cc(S(=O)(=O)N3CCCCC3)ccc21	0.3%[59 µM]	/	39.9%	/	/	-0.7%
COc1ccccc1NC(=O)CN1CCN(CC(=O)Nc2ccc(OC)c(OC)c2)CC1	?	2.5	40.4%	-1.6%	3.6	-16.7%
Nc1nc(-c2ccccc2)cn1/N=C/c1ccccc1	50.1µM*	-2.5	?	-24.3%	-3.9	-34.5%
O=[N+]([O-])c1ccccc1Nc1nc(-c2cccnc2)cs1	?	-11.4	?	14.1µM*	/	35.5µM*
O=C(Nc1cccc(/C=C/c2ccccn2)c1)c1ccc(-n2cncn2)c([N+](=O)[O-])c1	35.5µM*	-29.9	-2.1%	-32.6%	1.2	?
CCS(=O)(=O)N1CC(=O)N(c2ccc(Cl)cc2)C(C)(C(=O)NC2CCCCC2)C1 (stereo not drawn)	1.9%[59 µM]	/	44.2%	1.5%	/	4.6%
Cc1ccc(NC(=O)c2ccc(Cl)cc2Cl)c(C(=O)c2ccccc2)c1	0.2%[59 µM]	/	30.1%	1.7%	/	3.6%
CCOC(=O)COc1ccc(C)cc1C(=O)c1ccn2nc(-c3ccc(C)cc3)cc2n1	20.1%[59 µM]	/	25.8%	-11.0%	/	0.4%
Cn1c(SCC(=O)N2c3ccccc3Sc3ccccc32)nc2ccccc21	-19.0%[59 µM]	-12.6	4.6%	-0.6%	-16.4	?
Cc1ccc(-c2nnn3c2nc(NCCc2ccccc2)c2ccccc23)cc1	10.2%[59 µM]	/	48.2%	-12.5%	/	-3.3%
Cc1ccc(NC(=O)c2ccc(OC(F)F)cc2)cc1S(=O)(=O)N(C)C	22.4%[59 µM]	-10.2	43.6%	0.5%	-3.8	-18.2%
COc1ccc(-c2cccc(NS(=O)(=O)c3cc([N+](=O)[O-])ccc3Cl)c2)nn1	?	5.5	-1.1%	-5.1%	-5.7	-31.5%
CN(C)c1ccc(NC(=O)N2CCOCC2)cc1	3.98µM*	-5.7	-11.9%	?	-9.0	?
CCNS(=O)(=O)c1ccc(OCCNS(C)(=O)=O)cc1	-7.0%[59 µM]	4.3	20.9%	22.4%	-7.8	89.1µM*
CCOC(=O)c1c(C)oc2nc(C)nc(Nc3cc(C)cc(C)c3)c12	-18.7%[59 µM]	/	27.6%	-6.2%[57.1 µM]	/	-8.4%
Cc1cccc(C(=O)NC(=S)NNC(=O)c2cccs2)c1	7.08µM*	-17.1	?	10.8%	-19.2	25.1µM*
CCOc1ccccc1NC(=O)Cn1nnc2sc(-c3ccccc3)cc2c1=O	-0.4%[59 µM]	/	20.8%	-15.0%	/	-28.6%
Cc1c(N2C(=O)C(=O)/C(=C(/O)c3ccc(Cl)cc3)C2c2ccccc2)c(=O)n(-c2ccccc2)n1C (stereo not drawn)	-18.6%[59 µM]	-3.7	28.6%	-28.1%	-8.8	?
COc1cccc(-c2sc3ccccc3c2-c2ccc(OCCN3CCCCC3)cc2)c1	/	-23.7	-10.9%	/	-7.1	?
COc1ccc(O)c(/C=N/Nc2nc(C)cc(-c3ccccc3)n2)c1	/	-27.8	?	/	-16.6	35.5µM*
O=C(N/N=C/C=C/c1ccco1)c1ccncc1	/	-8.4	?	8.2%	-0.2	79.4µM*
Oc1nc(-c2ccc(Cl)cc2)n2ccncc12	14.1µM*	-4.5	37.5%	79.4µM*	/	?
COc1ccccc1CNS(=O)(=O)c1cnc(N)nc1	20.7%[59 µM]	/	12.7%[57 µM]	1.8%	/	-7.7%
SMILES	G9a inh	Six1-Eya2 blk	HP1b binding inh	BAZ2B inh	CtBP-E1A blk	JMJD2A Tudor inh
CSC(=S)N/N=C/c1ccccc1	-1.2%	0.0	-4.3%	12.6µM*	-22.3	?
CC(=O)c1ccc(NC(=O)CN(C)S(=O)(=O)c2cnc[nH]2)cc1	-29.4%[59 µM]	/	20.7%	-0.7%	/	-1.0%
Cc1nc(S(=O)(=O)N2CCN(c3ccc(Cl)cc3)CC2)cn1C	-4.2%[59 µM]	/	20.1%[57 µM]	-1.2%	/	-12.1%
O=C1c2ccccc2C(=O)c2c1ccc(O)c2O	-33.3%[2.33 µM]	-65.1*	7.08µM*	/	?	50.1µM*
CCCn1c(N)c(N(CCOC)C(=O)c2ccc(C#N)cc2)c(=O)[nH]c1=O	70.8µM*	1.7	27.4%	-8.8%	-0.2	5.0%
O=C(NNc1nc2cc3c(cc2s1)OCO3)c1ccccc1	28.2µM*	-6.9	27.9%	-5.7%	5.5	-18.4%
Cc1nc(Nc2cccc(Cl)c2)c2oc3ccccc3c2n1	70.8µM*	1.8	10.6%	-26.9%	3.3	-9.1%
Cc1ccccc1-n1c(SCC(=O)c2c(N)n(C3CC3)c(=O)[nH]c2=O)nnc1N1CCOCC1	10µM*	3.9	20.5%	-1.8%	/	-10.8%
O=C(NCc1n[nH]c(=S)n1-c1cccc(C(F)(F)F)c1)c1ccc(S(=O)(=O)N2CCCC2)cc1	12.6µM*	1.5	34.4%	14.9%	/	-31.7%
Cc1ccc(Nc2c(-c3cccs3)nc3nc(C)cc(C)n23)cc1	-2.9%[59 µM]	/	4.3%	-33.9%	/	-23.6%
S=c1[nH]nc(Cc2ccc(Br)cc2)n1/N=C/c1ccc(Cl)cc1	?	-13.7	?	-35.4%	-4.7	79.4µM*
COc1ccc(CNc2ccc3c(c2)nc(C)n3C)cc1OC	39.8µM*	0.0	14.8%	-19.6%	-1.9	-13.8%
CN1CCN(CC(=O)Nc2ccc(Oc3ccccc3)cc2)CC1	13.4%[12.7 µM]	0.3	16.8%	6.5%	-7.2	-14.2%
CCN1CCN(c2cc(=O)n(C3CCCCC3)c(=O)[nH]2)CC1	50.1µM*	5.1	57.7%	10.7%	1.3	7.6%
COc1cc(-c2cc(C(=O)NCc3ccco3)c3ccccc3n2)cc(OC)c1OC	50.1µM*	0.0	9.9%	-35.3%	-0.5	-28.4%
O=C(Nc1ccc2c(c1)OCO2)c1cccc2c1C(=O)N(Cc1cccnc1)C2	-5.9%[12.7 µM]	-21.8	7.2%	50.1µM*	?	?
C/C(O)=c1/ccc2cccc3nc(C)nc1c23	/	-0.2	58.0%	10.0%	9.6	5.0%
CC(C)CN=CC1=C(O)c2ccccc2C1=O	-4.5%	-11.1	5.1%	7.0%	3.6	-10.5%
COc1ccc(OCC(=O)NNC(=S)NC(=O)C2CC2)cc1	20µM*	11.1	24.0%	-1.4%	0.0	-17.9%
C#CCOCCOCCOCCNc1nc(N2CCN(C(=O)[C@H](CCC(=O)O)n3cc(C(N)Cc4ccc(O)cc4)nn3)CC2)nc(N2CCN(C(=O)[C@H](Cc3ccc(O)cc3)n3cc(C(N)CC(C)C)nn3)CC2)n1 (stereo partly drawn)	?	/	/	35.5µM*	/	/
CCCCSc1nc2c([nH]1)c(=S)n(C)c(=O)n2C	/	2.2	6.0%	/	-6.9	-17.4%
CC1CCc2[nH]c3ccc(C(=O)N(C)CC(=O)Nc4ccccc4Cl)cc3c2C1 (stereo not drawn)	50.1µM*	-20.7	-36.8%	?	-6.6	?

Screens from PubChem BioAssay.
